Hit rate of the full screen: of about 340,000 compounds, about 1,000 (0.29%) were called active. The list is a sample of the results. Measured potencies and affinities stand elsewhere. Values without a mark were called inactive. Rule as the data show it: inconclusive = inhibition above about 27% without an active follow-up result; inactive = below that.
assay: H1N1 influenza NS1A inhibitors, functional cell based assay (AID 504329); conditions: percent inhibition, at 12.5 µM, active compounds read high

| Compound | inhibition |
| --- | --- |
| CCOC(=O)c1sc(NC(=O)CNCc2cccnc2)c(C(=O)OCC)c1C | -2.69% |
| CCOC(=O)c1c(NC(=O)COC(=O)c2ccccn2)sc(C(=O)N(C)C)c1C | -8.42% |
| COCCN(C(=O)c1csnn1)C(C(=O)NC1CCCCC1)c1ccccc1F (configuration not stated) | -4.23% |
| CCCSc1ccc([C@H]2N[C@@](C)(C(=O)OC)[C@H]3C(=O)N(C)C(=O)[C@@H]23)cc1 | 6.02% |
| COC(=O)c1cc2cc(NS(=O)(=O)c3ccc(C)cc3)ccc2s1 | -3.1% |
| Oc1[nH]c2ccc(Br)cc2c1N=NC(=S)Nc1ccc(F)cc1 | -7.69% |
| NC(=S)N=Nc1c(O)[nH]c2ccccc12 | 14.1% |
| O=C(N=Nc1c(O)[nH]c2ccccc12)c1ccc(CN2CCOCC2)cc1 | 7.41% |
| N=C(N)N=Nc1c(O)[nH]c2ccc(Br)cc12 | -0.68% |
| Cc1ccc(N(CC(=O)NC2CCCCC2)C(=O)CNC(=O)c2ccco2)cc1C | 7.87% |
| CC(C)c1ccc(C(=O)OCC(=O)NC2CCCC2)cc1 | 1.66% |
| CCOc1ccc(N2CC(O)(c3cccs3)[N+]3=C2CCCC3)cc1 (configuration not stated) | 2.37% |
| COc1ccccc1C(=O)NC(CCSC)C(=O)NCc1ccncc1 (configuration not stated) | -4.75% |
| CCc1cc2c(=O)oc(-c3ccc(F)cc3)nc2s1 | -6.8% |
| COC(=O)C1CC2=C(CCC2=O)N(c2ccccc2)C1=O (configuration not stated) | -7.88% |
| Cc1ccc(S(=O)(=O)N(C)C)cc1NC(=O)COC(=O)/C(=C/c1ccc(F)cc1)c1cccs1 | -0.58% |
| O=C1/C(=C/c2ccccc2)Nc2ccccc21 | 14.7% |
| O=C1Nc2ccccc2C1=O | 0.1% |
| O=C(COC(=O)CN1C(=O)COc2ccccc21)NCc1ccc(F)cc1 | -6.84% |
| COc1ccc(CN(C)CC(=O)Nc2sc3c(c2C#N)CCC3)c(OC)c1 | -1.01% |
| O=[N+]([O-])c1nn(-c2ccccc2)[n+]([O-])c1N1CCN(c2ccccc2F)CC1 | 2.62% |
| CCc1ccc(NSc2ccccc2[N+](=O)[O-])cc1 | 28.4% |
| CC(=O)c1ccc(NC(=S)Nc2ccc(Br)c(Cl)c2)cc1 | -4.9% |
| CC(=O)N(C)c1ccc(N=C2C(=O)Nc3ccccc32)cc1 | 3.21% |
| Cc1ccc(N=C2C(=O)Nc3ccccc32)cc1 | -4.95% |
| C=CCn1c(SCC(=O)N(C)C)nc2cc(C(=O)O)ccc2c1=O | -7.19% |
| C=CCn1c(Sc2ccccc2)nc2c1c(=O)[nH]c(=O)n2C | -6.06% |
